A selection: hits, their analogues and other compounds. The true share with any hit is near 0.89%.
MEP2-GFP yeast = alters MEP2-GFP fluorescence in TOR pathway yeast screen; S. cerevisiae MEP2-GFP strain, flow cytometry GFP, 3 h; 100% = DMSO control level; GFP response vs DMSO, % at 10 µM; actives 0.51% (n = 330,000);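 active = GFP response versus DMSO above a set limit, roughly screen mean plus 3 SD, cut at about 180% in these data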;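 note: median GFP fluorescence of the barcode-gated MEP2-GFP cells per well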
RPL19A-GFP yeast = modulators of TOR pathway RPL19A-GFP in S. cerevisiae. S. cerevisiae RPL19A-GFP strain, flow cytometry, 3 h; hits give low values. percent response vs DMSO, % at 10 µM. actives 0.3% (n = 330,000). AID 2025;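 active = percent response vs DMSO below 50%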;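 note: median channel GFP fluorescence of the barcoded RPL19A-GFP strain; ratio of sample median GFP to plate DMSO average so 100% = DMSO; lower means less RPL19A-GFP as with rapamycin TOR inhibition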
LAP4-GFP MLPCN = alters LAP4-GFP fluorescence in TOR pathway yeast screen; S. cerevisiae LAP4-GFP multiplex, flow cytometry GFP, 3 h; median GFP as percent of DMSO wells; GFP response vs DMSO, % at 10 µM; actives 0.34% (n = 320,000); AID 2023;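 active = GFP response vs DMSO above a set limit, about the screen mean plus 3 SD, cut at about 150% in these data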
AGP1 TOR yeast = yeast TOR pathway AGP1-GFP modulation. GFP response vs DMSO, % at 10 µM. actives 0.02% (n = 320,000). S. cerevisiae AGP1-GFP multiplex flow cytometry, 3 h; GFP as percent of DMSO wells. AID 2066;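 active = GFP response relative to DMSO above a set limit, near screen average plus 3 SD, cut at about 150% in these data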;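 note: median GFP channel fluorescence of the gated AGP1 strain per well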
CIT2 TOR yeast = alters CIT2-GFP fluorescence in TOR pathway yeast screen; S. cerevisiae CIT2-GFP strain, flow cytometry, 3 h; 100 means same as DMSO wells; GFP response vs DMSO, % at 10 µM; actives 0.065% (n = 320,000);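 active = GFP response relative to DMSO above a set limit, near the screen mean plus 3 SD, cut at about 150% in these data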;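 note: ratio of well median GFP fluorescence to mean of DMSO wells on the plate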
LAP4-GFP pick2 = second confirmation of modulators of TOR reporter LAP4-GFP in yeast; S. cerevisiae LAP4-GFP strain, flow cytometry GFP, 3 h; GFP response vs DMSO, % at 10 µM; shares compounds with LAP4-GFP MLPCN; actives 20% (n = 590);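 active = GFP signal as percent of the solvent control above about 150%, meaning raised reporter expression, limit read from the data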;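 note: ratio of well median GFP fluorescence to plate DMSO mean so 100% = DMSO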
MEP2-GFP pick2 = second confirmation of modulators of TOR reporter MEP2-GFP in yeast. S. cerevisiae MEP2-GFP strain, flow cytometry GFP, 3 h. actives 10% (n = 590). shares compounds with LAP4-GFP MLPCN. GFP response vs DMSO, % at 10 µM;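 active = GFP signal above 150% of the solvent control wells, that is a rise of more than half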;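 note: median channel GFP fluorescence of all gated yeast cells per well; ratio of median GFP to plate DMSO average so 100% = DMSO level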
RPL19A-GFP pick2 = reconfirmed modulator of RPL19A-GFP TOR reporter in yeast. shares compounds with LAP4-GFP MLPCN. S. cerevisiae RPL19A-GFP strain, flow cytometry GFP, 3 h; hits give low values; 100% means same as DMSO wells. GFP response vs DMSO, % at 10 µM. actives 3% (n = 590). AID 2623;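 active = under 65% GFP response relative to DMSO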;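 note: median GFP channel fluorescence per well over the all cells gate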
CIT2 GFP CP2 = second confirmation of modulators of TOR reporter CIT2-GFP in yeast | AID 2624 | S. cerevisiae CIT2-GFP strain, flow cytometry GFP, 3 h; DMSO control wells read 100% | actives 8% (n = 590) | GFP response vs DMSO, % at 10 µM | shares compounds with LAP4-GFP MLPCN;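 active = GFP response vs DMSO above about 150%, limit read from the data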;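 note: median green fluorescence per well over all gated yeast cells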
AGP1-GFP pick2 = second confirmation of modulators of TOR reporter AGP1-GFP in yeast; percent response vs DMSO, % at 10 µM; shares compounds with LAP4-GFP MLPCN; S. cerevisiae AGP1-GFP strain, flow cytometry GFP, 3 h; 590 tested, under 10 active; AID 2643;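 active = over 150 percent of DMSO response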;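 note: median GFP channel fluorescence over all cells without mother daughter split; sample median GFP divided by mean DMSO control so 100% equals DMSO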
Yeast autofluor = compound is autofluorescent in yeast s288c cells; shares compounds with LAP4-GFP MLPCN; S. cerevisiae s288c, 520 nm autofluorescence, flow cytometry, 3 h; hits give high values; zero means same as solvent-only cells; AID 2757; fluorescence change (kMESF span) at 33 µM; 610 tested, under 10 active;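 active = fluorescence span over the dose series, or activity score, above about 33, limit read from the data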
An asterisk follows results filed as active; [ ] = remark or other dose.

What do the screens show for `CCCc1nnc(NC(=O)c2c(O)c3cccc4c3n(c2=O)CCC4)s1`?
MEP2-GFP yeast: 81; RPL19A-GFP yeast: 51; LAP4-GFP MLPCN: 98; AGP1 TOR yeast: 64; CIT2 TOR yeast: 80; LAP4-GFP pick2: 107; MEP2-GFP pick2: 133; RPL19A-GFP pick2: 50*; CIT2 GFP CP2: 128; AGP1-GFP pick2: 47; Yeast autofluor: 3.8

Results for COC(=O)c1cn(C(=O)c2ccc(OC)c(OC)c2)c2ccccc12 ?
MEP2-GFP yeast: 113; RPL19A-GFP yeast: 106; LAP4-GFP MLPCN: 103; AGP1 TOR yeast: 102; CIT2 TOR yeast: 106

What do the screens show for `N#Cc1c(-c2ccccc2)nc(SCC(=O)NC2CCCCC2)[nH]c1=O`?
MEP2-GFP yeast: 116; RPL19A-GFP yeast: 120; LAP4-GFP MLPCN: 107; AGP1 TOR yeast: 120; CIT2 TOR yeast: 112

Results for COc1ccc(N(CC(=O)Nc2ccccc2C(=O)O)S(=O)(=O)c2ccc(C)c([N+](=O)[O-])c2)cc1 ?
MEP2-GFP yeast: 102; RPL19A-GFP yeast: 102; LAP4-GFP MLPCN: 101; AGP1 TOR yeast: 105; CIT2 TOR yeast: 98

What do the screens show for `CC(C)(C)C1CCC(=NNC(=O)C(=O)NCc2ccco2)CC1` (configuration not stated)?
MEP2-GFP yeast: 115; RPL19A-GFP yeast: 60; LAP4-GFP MLPCN: 88; AGP1 TOR yeast: 83; CIT2 TOR yeast: 84; LAP4-GFP pick2: 96; MEP2-GFP pick2: 98; RPL19A-GFP pick2: 99; CIT2 GFP CP2: 105; AGP1-GFP pick2: 100

Results for CCn1c(=O)c([N+](=O)[O-])c(NCc2ccco2)c2ccccc21 ?
MEP2-GFP yeast: 109; RPL19A-GFP yeast: 92; LAP4-GFP MLPCN: 201*[may fluoresce green]; AGP1 TOR yeast: 96; CIT2 TOR yeast: 95; LAP4-GFP pick2: 104; MEP2-GFP pick2: 115; RPL19A-GFP pick2: 98; CIT2 GFP CP2: 107; AGP1-GFP pick2: 101

What do the screens show for `CC(=O)/C=C1/C(=O)Nc2ccccc21`?
MEP2-GFP yeast: 80; RPL19A-GFP yeast: 89; LAP4-GFP MLPCN: 121; AGP1 TOR yeast: 95; CIT2 TOR yeast: 85

Results for CC(=O)Nc1ccc(NC(=O)C(=O)N/N=C/c2cccnc2)cc1 ?
MEP2-GFP yeast: 102; RPL19A-GFP yeast: 99; LAP4-GFP MLPCN: 106; AGP1 TOR yeast: 103; CIT2 TOR yeast: 95

Results for O=C(NCC(=O)N1CCC(N2CCCCC2)CC1)C1CCCCC1 ?
MEP2-GFP yeast: 230*; RPL19A-GFP yeast: 26*; LAP4-GFP MLPCN: 99; AGP1 TOR yeast: 27; CIT2 TOR yeast: 103; LAP4-GFP pick2: 98; MEP2-GFP pick2: 105; RPL19A-GFP pick2: 98; CIT2 GFP CP2: 103; AGP1-GFP pick2: 106

Results for CCOC(=O)Cc1cc(=O)n(-c2nc3ccccc3s2)[nH]1 ?
MEP2-GFP yeast: 102; RPL19A-GFP yeast: 101; LAP4-GFP MLPCN: 98; AGP1 TOR yeast: 102; CIT2 TOR yeast: 102

Assay outcomes: PubChem, NMMLSC
